A selection: hits, their analogues and other compounds. The true share with any hit is near 2.4%.
D2 PAM-1 = Beta-Arrestin HTS for Positive Allosteric Modulators of the Human D2 Dopamine Receptor: Potentiators; 360,000 tested, 0.23% active; DiscoveRx D2 beta-arrestin cells, luminescence, 90 min; 100% = 57 uM dopamine signal; potentiation, % (concentration not given with the values); in the data active = potentiation above about 50%; inconclusive = mostly about 30% to 49%
Target sequence (P14416 whole entry, looked up): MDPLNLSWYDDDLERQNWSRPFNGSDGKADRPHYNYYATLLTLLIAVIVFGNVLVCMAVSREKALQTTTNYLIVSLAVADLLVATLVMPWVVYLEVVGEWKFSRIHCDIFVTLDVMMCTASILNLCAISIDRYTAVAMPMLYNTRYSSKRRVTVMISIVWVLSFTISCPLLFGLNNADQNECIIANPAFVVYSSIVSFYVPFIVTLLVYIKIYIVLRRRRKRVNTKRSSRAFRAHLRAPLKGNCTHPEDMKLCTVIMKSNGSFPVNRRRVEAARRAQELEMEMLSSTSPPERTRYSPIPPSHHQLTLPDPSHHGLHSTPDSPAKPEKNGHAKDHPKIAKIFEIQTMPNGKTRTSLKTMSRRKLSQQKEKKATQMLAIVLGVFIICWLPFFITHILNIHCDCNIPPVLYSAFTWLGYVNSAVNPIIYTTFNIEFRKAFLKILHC
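PathHunter beta-arrestin assay in DiscoveRx D2 cells. Compounds were added with an EC20 of dopamine (50 nM final) for 90 min at 37 deg C. Luminescence was read 1 h after detection reagent, with 57 uM dopamine as the EC100 control.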
D2 ag-1 = Beta-Arrestin HTS for Positive Allosteric Modulators of the Human D2 Dopamine Receptor: Agonists. D(2) dopamine receptor (Homo sapiens), P14416. 360,000 tested, 0.084% active. DiscoveRx PathHunter D2 beta-arrestin, luminescence, 90 min; 100% = 57 uM dopamine signal. activation, % (test concentration not listed). AID 624465, 2012; in the data active = activation above about 40%; inconclusive = between about 15% and that limit
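DiscoveRx PathHunter D2 beta-arrestin cells (2,100/well) attached overnight, then compound-stimulated 90 min at 37 C in HBSS/10 mM HEPES/0.1% Tween-20 buffer; beta-galactosidase complementation read by luminescence after 1 h at ambient temperature. Dopamine 57 uM final (EC100) as control.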
D2 antagonist = HTS Assay for Allosteric Antagonists of the Human D2 Dopamine Receptor: Primary Screen for Antagonists; D(2) dopamine receptor (Homo sapiens), P14416; 340,000 tested, 2% active; inhibition, % at 10 µM; HEK293 TREx D2 cells, calcium flux, dopamine EC80; in the data active = inhibition above about 30%; inactive = below that, where a call was filed; note: 0% is about no effect
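Read-out: kinetic calcium fluorescence (1 cycle/s) in inducible HEK293 T-REx D2 cells after an EC80 dopamine addition that followed 180 s compound preincubation. Loss of the dopamine response indicates antagonism.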
D2 ag-2 = HTS Assay for Allosteric Agonists of the Human D2 Dopamine Receptor: Primary Screen for Agonists; HEK293 T-REx D2 cells, calcium flux agonist mode; activation, % at 2 µM; 340,000 tested, 0.53% active; AID 485358, 2010;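 active = activation over 3 SD above normal in the single-dose calcium agonist read, cut at about 30% in these data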; note: 0% is about no effect
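Agonism is scored from calcium flux in a force-coupled, inducible HEK293 cell line expressing D2, read kinetically for 180 s after compound addition against dopamine controls.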
D2 PAM-2 = HTS Assay for Positive Allosteric Modulators of the Human D2 Dopamine Receptor: Primary Screen for Potentiators; D(2) dopamine receptor (Homo sapiens), P14416; HEK293 T-REx D2, calcium flux, EC20 dopamine potentiation; potentiation, % at 10 µM; 340,000 tested, 0.34% active; AID 485347, 2010;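 active = potentiation over 3 SD above the plate norm, cut at about 30% in these data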; note: 0% is about no effect
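Primary screen. Calcium kinetics in induced HEK293 T-REx D2 cells: compound pre-addition 180 s, EC20 dopamine, 180 s more.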
Active calls of the source: *; ? = inconclusive; · = not tested or not shown.

SMILES	D2 PAM-1	D2 ag-1	D2 antagonist	D2 ag-2	D2 PAM-2
CN(C)CCCN1c2ccccc2Sc2ccccc21	-35	-10	·	·	·
O=C(NCC(c1ccco1)N1CCCC1)c1cc2ccccc2s1 (stereo not given)	-3	7	35*	0	-22
O=C(CN1CCc2ccccc2C1)Nc1ccc(Br)cc1	-40	-1	58*	1	-22
Cc1c(Cl)c([N+](=O)[O-])nn1CC(=O)NCc1ccco1	-11	-2	42*	1	-4
COc1ccc(CCNC(=O)CCc2c(C)c3cc4c(C)coc4cc3oc2=O)cc1	·	·	·	-1	7
COC(=O)CCNCCSc1nnc(-c2ccco2)n1Cc1ccccc1	-25	-6	33*	2	-13
Cc1ccc(-n2nc3c(N4CCC(C(=O)NC5CCC(C)CC5)CC4)nnc(C)c3c2C)cc1 (stereo not given)	·	·	·	-1	·
COCC1CCN(Cc2cn(-c3ccccc3F)nc2-c2cc(C)sc2C)CC1	-10	-7	73*	-1	-17
CC(C)[C@H]1CN=C2N(C[C@H](C)NC(=O)CCC3CCCCC3)[C@H](Cc3ccc(O)cc3)CN21	-24	1	77*	0	-23
CCCn1c2ccccc2c2nc3ccccc3nc21	-13	-4	0	-1	47*
O=C(Oc1ccc(Cl)c2ccccc12)N1CCCCC1	-14	-2	56*	-1	-2
COc1ccc(NC(=O)C(CC(C)C)NS(=O)(=O)c2ccc3c(c2)oc(=O)n3C)cc1Cl (stereo not given)	·	·	·	·	1
COc1cc(/C=N/NC(=O)c2ccncc2)cc(OC)c1OC	1	2	3	1	5
COc1ccc(N(Cc2cccs2)C(=O)c2ccco2)cc1	·	·	·	·	-10
Cc1cc(C)c(S(=O)(=O)N2CCN(c3ccc([N+](=O)[O-])c(NCc4ccco4)c3)CC2)c(C)c1	-14	0	-2	-1	0
CCCOc1ccc(-c2c(C(=O)N/N=C/c3ccc(C)cc3)nnn2-c2nonc2N)cc1	1	-4	4	6	5
CC1(C)Oc2ccc3ccc(=O)oc3c2C(N2CCCCC2)C1O (stereo not given)	-2	-3	-10	-1	-7
CCCN(CCC)c1ccc(/C=C/c2ccc3cc(OCC)ccc3n2)cc1	-3	1	-6	38*	-4
Cc1cc(NC(=O)CCC(=O)N(CCC(C)C)C(C(=O)NC2CCCC2)c2ccccc2C)no1 (stereo not given)	-1	8	51*	1	-2
CC(C)[C@H](NC(=O)c1ccco1)C(=O)Nc1ccc(OC(F)F)cc1	-1	-2	-2	0	4
Cc1oc2ncnc(N3CCCCC3)c2c1C(=O)Nc1cccc(Cl)c1C	·	·	·	1	4
c1ccc2c(c1)nnn2-c1ncnc2sc3c(c12)CCCC3	-7	0	31*	1	11
CCCOC(=O)Nc1cccc(C(C)=O)c1	-7	0	35*	0	10
CC1CCc2sc(C(=O)NC3CCN(Cc4ccccc4)CC3)cc2C1 (stereo not given)	-6	-2	83*	1	-30
O=C(OCC(=O)N1CCCC1)c1c[nH]c2ccccc12	0	-4	3	0	5
SMILES	D2 PAM-1	D2 ag-1	D2 antagonist	D2 ag-2	D2 PAM-2
Cc1ccc(SC[C@H](c2ccccc2)N2CCN(CCc3ccccc3)CCC2=O)cc1	-30	3	41*	0	-8
COc1ccc(CCNC(=O)CSc2ccccc2)cc1OC	2	-1	-13	1	8
O=c1c2nnn(-c3cccc(F)c3)c2ncn1Cc1ccccn1	2	1	34*	0	-19
Cc1ccc(-c2nnn(CC(=O)N(c3ccccc3)C(C(=O)NC3CCCC3)c3ccco3)n2)o1 (stereo not given)	-6	0	33*	1	17
Cc1cccc(N(CC(=O)NC2CCCC2)C(=O)CS(=O)CC(=O)Nc2ccc3c(c2)OCO3)c1 (stereo not given)	-8	-3	32*	0	-14
CC(=O)c1sc2nsc(SCCN3CCCCC3)c2c1N	-14	2	-14	5	-3
CCCCOc1ccc(Cc2c(COCC)[nH]c(=S)[nH]c2=O)cc1	-15	-4	35*	1	-11
N/C(Cc1ccccc1)=N\OC(=O)c1cccc2ccccc12	?	9	-35	37*	-5
CCC(=O)N1CCc2cc(CNS(=O)(=O)c3ccccc3F)ccc21	·	·	·	0	·
O=C(c1cccc(C(F)(F)F)c1)C1CCCN(Cc2cccn2-c2ncccn2)C1 (stereo not given)	-7	0	32*	-1	-9
Cn1ncc2c(O/N=C(\N)c3ccc(C(C)(C)C)cc3)ncnc21	85*	86*	-1	0	13
Cc1ccc(NC(=O)Cn2cc(S(=O)(=O)Cc3ccc(F)cc3)c3ccccc32)cc1Cl	·	·	·	1	0
CNC(=O)c1ccc(-c2sc3nc(N4CCOCC4)c4c(c3c2N)CC(C)(C)OC4)o1	5	-1	41*	-1	-2
Cc1cc(SCC(=O)N/N=C/c2ccc(O)c(O)c2O)c(C)cc1Br	57*	?	-14	-1	-2
Cc1ccc(-c2nnc(NC(=O)Cc3ccc(F)cc3)o2)c(C)c1	-21	-4	67*	-1	-27
CCCCOC(=O)c1ccc(Nc2nc3ccc(C(=O)c4ccccc4)cc3n3cnnc23)cc1	·	·	·	0	-3
OCCNCCOCCOc1ccccc1-c1ccccc1	-35	-4	33*	28	-24
CCOC(=O)c1c(C)n(C)c2ccc(OC)c(NC(=O)CN3CCSCC3)c12	-8	-4	-12	0	1
Cn1c(=O)[nH]c(=O)c2c1nc1n(CCO)c(-c3ccccc3)cn21	·	·	·	0	-4
Cc1cccc(NC(=O)N2CCN3CCCCC3C2)c1C (stereo not given)	·	·	·	1	3
Cc1ccc2c(=O)cc(C(=O)N(Cc3ccc(C(C)(C)C)cc3)C3CCS(=O)(=O)C3)oc2c1 (stereo not given)	·	·	·	0	12
